AT treatment = potential ataxia-telangiectasia treatment; F2112 A-T fibroblasts, KAP-1 phosphorylation AlphaLISA; neocarzinostatin DNA damage 30 min before lysis; Potency, µM (titrated, usually from 57.5 µM), for the others: top-dose activation, most hits filed as activators; 0.19% of 320,000 active; AID 485349; also: potency is read from the fitted curve at half-maximal effect; % of control where 0% means no effect; nearly all actives have a fitted effect of over 45% in size
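hTERT-immortalized A-T patient fibroblasts (F2112), 500 cells/well in OPTI-MEM, 1% FBS, got compounds for 60 min, then NCS for 30 min at 37C. Lysates were then assayed for phospho-KAP-1 by AlphaLISA (anti-pKAP1 donor, anti-KAP1 acceptor beads), 6 hr at 25C.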
IMPase Li inh = IMPase inhibition in cells with lithium potentiation. CHO-M1 cells, IP1 TR-FRET (IP-One), carbachol + lithium. AID 1457. 0.35% of 210,000 active. Potency, µM (titrated, usually from 59.4 µM), without a hit: at the highest dose activity, negative = IMPase inhibition, actives largely listed as inhibitors;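 also: IP1 builds up when IMPase is blocked and the TR-FRET signal falls; potency is read from the fitted curve at half-maximal effect; plate controls were basal vehicle for no effect and high inhibitor control for full effect; nearly all actives have a fitted effect of over 50% in size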
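CHO cells stably expressing M1 receptor (2000/well) were cultured 16–30 h, then exposed to compounds with a small lithium addition for 30 min at 37C. IP1 was measured by TR-FRET competition; AC50 from Hill fits.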
TRPV1 ag = activates the human vanilloid receptor TRPV1 | AID 540275 | 0.19% of 320,000 active | activation, % at 8.33 µM | Q8NER1 | TRPV1-expressing cells, Fluo-8 calcium influx, agonist mode; in the data active = activation above about 80%; inconclusive = between about 30% and that limit; also: 0% is about no effect
Target sequence (Q8NER1 whole entry, looked up): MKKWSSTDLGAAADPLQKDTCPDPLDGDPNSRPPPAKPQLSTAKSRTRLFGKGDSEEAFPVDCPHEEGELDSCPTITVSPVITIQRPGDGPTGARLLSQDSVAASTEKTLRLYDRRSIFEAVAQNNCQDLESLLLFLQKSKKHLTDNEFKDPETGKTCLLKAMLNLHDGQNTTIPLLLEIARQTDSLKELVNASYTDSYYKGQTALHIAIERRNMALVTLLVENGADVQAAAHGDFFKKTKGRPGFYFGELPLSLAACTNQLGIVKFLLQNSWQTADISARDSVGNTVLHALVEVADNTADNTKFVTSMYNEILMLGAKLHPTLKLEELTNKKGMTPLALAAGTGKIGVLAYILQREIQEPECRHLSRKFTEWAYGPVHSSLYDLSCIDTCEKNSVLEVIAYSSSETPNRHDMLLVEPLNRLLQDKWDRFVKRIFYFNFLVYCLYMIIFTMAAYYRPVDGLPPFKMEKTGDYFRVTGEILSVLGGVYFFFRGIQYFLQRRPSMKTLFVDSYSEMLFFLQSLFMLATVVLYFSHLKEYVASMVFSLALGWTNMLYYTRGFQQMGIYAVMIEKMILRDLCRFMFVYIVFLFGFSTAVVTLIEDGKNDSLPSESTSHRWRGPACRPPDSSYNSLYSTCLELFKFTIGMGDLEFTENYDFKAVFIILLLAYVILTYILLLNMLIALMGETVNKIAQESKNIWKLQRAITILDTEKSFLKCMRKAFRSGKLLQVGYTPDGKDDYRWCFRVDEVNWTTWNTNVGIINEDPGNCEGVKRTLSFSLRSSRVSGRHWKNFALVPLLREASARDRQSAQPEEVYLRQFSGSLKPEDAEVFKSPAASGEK
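Cells expressing TRPV1 were dye-loaded with Fluo-8 and read kinetically: 10 s baseline, 3 min after compound (agonist portion), then 2 min after EC20 capsaicin (allosteric enhancer portion). Calcium-bound dye fluorescence at 480/520 nm.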
TRPV1 potentiator = human TRPV1 potentiation; potentiation, % at 8.33 µM; 0.02% of 320,000 active; Q8NER1; TRPV1-expressing cells, Fluo-8 calcium influx, capsaicin EC20 potentiation; in the data active = potentiation above about 80%; inconclusive = between about 30% and that limit; also: 0% is about no effect
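Cells expressing TRPV1 were dye-loaded with Fluo-8 and read kinetically: 10 s baseline, 3 min after compound (agonist portion), then 2 min after EC20 capsaicin (allosteric enhancer portion). Calcium-bound dye fluorescence at 480/520 nm.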
Active calls of the source: *; u = inconclusive; x = not tested or not shown; [ ] = another dose, or the depositor's remark. A selection: hits, their analogues and other compounds. The true share with any hit is near 0.55%. Unless noted, calls follow the shape of the dose curve; as a rule, active = well fitted curve in the direction sought with a large enough effect; inconclusive = small, poorly fitted or top-dose-only effect, or another doubt; inactive = no such curve, though single readings can be large; an effect the other way counts as inactive or inconclusive.

SMILES	AT treatment	IMPase Li inh	TRPV1 ag	TRPV1 potentiator
COc1ccc(NC(=O)N2CCc3nc(-c4ccccc4)c4c(c3C2)CO[C@@H](C)C4)cc1	x	-2%	x	x
COC(=O)CCSc1nc(N2CCOCC2)c2c(c1C#N)CC(C)(C)OC2	-5%	x	u	-6
Cc1onc(-c2ccccc2Cl)c1C(=O)NC(=S)NCC(=O)c1ccccc1	-2%	10µM*	-1	3
CCC(=O)Nc1ncnc2ncn(C(=O)CC)c12	x	-2%	x	x
c1ccc(CN2CCN(c3ncnc4c3[nH]c3ccccc34)CC2)cc1	-4%	33%[38.3 µM]	80*	-34
C(=C\c1ccccc1)/CN1CCN(C(c2ccccc2)c2ccccc2)CC1	12%	22%	3	10
O=C(COC(=O)C12CC3CC(CC(Cl)(C3)C1)C2)NCc1ccco1	x	x	29	-18
CC(=O)Nc1nc(NC(C)=O)c2[nH]c(CO)nc2n1	x	-6%	x	x
C=CC1=C2C=C(C3CC3)N(CCCOC(C)C)C=C2C(=O)C(C)(OC(=O)c2ccco2)C1=O (centres undefined)	x	6%	x	x
Fc1ccc(C(c2ccc(F)cc2)N2CCN(C/C=C/c3ccccc3)CC2)cc1	40µM*	19%	2	-5
CC(=O)c1ccc(Nc2nc(C)nc3c2oc2ccccc23)cc1	-2%	u	u	7
CCCOc1ccc(/C(O)=C2/C(=O)C(=O)N(CCCOC)C2c2ccncc2)cc1 (centres undefined)	2%	-24%[38.3 µM]	-4	21
COC(=O)N1C(=O)[C@](Cc2ccccc2)(c2ccccc2)N1C(=O)OC	40µM*	x	6	-17
Oc1ccc2cc(SSc3ccc4cc(O)ccc4c3)ccc2c1	x	3%	x	x
CC(C)c1ccc(S(=O)(=O)c2cc3cc(Br)ccc3oc2=O)cc1	-3%	14µM*	u	-21
COc1ccc(-n2c(=S)[nH]c3c(oc4ccccc43)c2=O)cc1	3%	6.3µM*	-2	-3
O=C(O)C1CC2(C1)CC(C(=O)O)C2 (centres undefined)	x	-1%	x	x
C[C@H]1Cc2c(COc3ccccc3)nc3c(c2CO1)CN(C(=O)c1cccnc1)CC3	x	-1%	x	x
Cc1ccc(S(=O)(=O)c2cc3cc(Br)ccc3oc2=O)cc1	3%	1%	28	-10
CCCC1(c2ccccc2)NC(=O)N(CC(=O)Nc2cc(C)on2)C1=O (centres undefined)	18%	4%	1	2
COC(=O)[C@@H]1CC2=CC(=O)CC[C@]2(C)[C@@]23O[C@@H]2C[C@@]2(C)[C@H](CC[C@@]24CCC(=O)O4)[C@@H]13	x	-5%	x	x
COc1cc(NC(C)=O)c2ncccc2c1[N+](=O)[O-]	-4%	1%	-5	4
CCc1c(C(=O)O)[nH]c2ccc(Br)cc12	-5%	10µM*	x	x
CCCCOC(=O)CNc1n[nH]c(=S)[nH]c1=O	7%	4µM*	-2	17
Cc1ccc2nc(NCCCO)nc(-c3ccccc3)c2c1	x	7%[38.3 µM]	25	-10
SMILES	AT treatment	IMPase Li inh	TRPV1 ag	TRPV1 potentiator
CCN(CC)c1ccc2cc(-c3nc4ccccc4[nH]3)c(=O)oc2c1	u	4%	152*	26
O=C(NCCc1csc(-c2ccccc2)n1)c1c(F)cccc1F	4%	11%	20	-24
NNC(=O)c1[nH]c2ccc(Br)cc2c1-c1ccccc1	-5%	x	1	4
CC1(C)NC(=O)N(CC(O)CN(Cc2ccccc2)Cc2ccccc2)C1=O (centres undefined)	0%	26%[38.3 µM]	83*	-3
CC(=O)c1cccc(NC(=O)c2cnn(-c3ccccc3)c2C)c1	5%	x	u	-11
O=C(Nc1ccc2c(c1)Cc1ccccc1-2)c1ccncc1	1%	-1%	81*	-12
CN(C)S(=O)(=O)N1C(=O)c2ccccc2C1=O	-5%	x	-4	-4
Cc1ccc(Nc2nc(C)nc3c2oc2ccccc23)cc1	6%	x	88*	-11
CC(C)C(=O)Nc1nc(-c2ccc(S(=O)(=O)N3CCOCC3)cc2)cs1	13µM*	x	0	12
CC(=O)OCC1OC(Oc2cc(OC(C)=O)c3c(=O)cc(-c4ccc(OC(C)=O)c(OC(C)=O)c4)oc3c2)C(OC(C)=O)C(OC(C)=O)C1OC(C)=O (centres undefined)	x	9%	x	x
CC1CN(c2c(F)c(N)c3c(=O)c(C(=O)O)cn(C4CC4)c3c2F)CC(C)N1 (centres undefined)	x	16%	x	x

Compound activity deposited in PubChem by National Center for Advancing Translational Sciences (NCATS).
